Compounds with a hit are over-represented: about 1.7% of the library has one in this group of screens.
PTPN22 act = LYP (human) phosphatase activation; 96,000 compounds, 0.11% hits; activation, % at 2 µM; recombinant LYP, DiFMUP fluorescence; 0 = plate median, 100 = signal doubled; Q9Y2R2;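 active = activation at 2 µM above a set limit, the mean plus 5 SD, cut at about 37% in these data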
Target sequence (Q9Y2R2 whole entry, looked up): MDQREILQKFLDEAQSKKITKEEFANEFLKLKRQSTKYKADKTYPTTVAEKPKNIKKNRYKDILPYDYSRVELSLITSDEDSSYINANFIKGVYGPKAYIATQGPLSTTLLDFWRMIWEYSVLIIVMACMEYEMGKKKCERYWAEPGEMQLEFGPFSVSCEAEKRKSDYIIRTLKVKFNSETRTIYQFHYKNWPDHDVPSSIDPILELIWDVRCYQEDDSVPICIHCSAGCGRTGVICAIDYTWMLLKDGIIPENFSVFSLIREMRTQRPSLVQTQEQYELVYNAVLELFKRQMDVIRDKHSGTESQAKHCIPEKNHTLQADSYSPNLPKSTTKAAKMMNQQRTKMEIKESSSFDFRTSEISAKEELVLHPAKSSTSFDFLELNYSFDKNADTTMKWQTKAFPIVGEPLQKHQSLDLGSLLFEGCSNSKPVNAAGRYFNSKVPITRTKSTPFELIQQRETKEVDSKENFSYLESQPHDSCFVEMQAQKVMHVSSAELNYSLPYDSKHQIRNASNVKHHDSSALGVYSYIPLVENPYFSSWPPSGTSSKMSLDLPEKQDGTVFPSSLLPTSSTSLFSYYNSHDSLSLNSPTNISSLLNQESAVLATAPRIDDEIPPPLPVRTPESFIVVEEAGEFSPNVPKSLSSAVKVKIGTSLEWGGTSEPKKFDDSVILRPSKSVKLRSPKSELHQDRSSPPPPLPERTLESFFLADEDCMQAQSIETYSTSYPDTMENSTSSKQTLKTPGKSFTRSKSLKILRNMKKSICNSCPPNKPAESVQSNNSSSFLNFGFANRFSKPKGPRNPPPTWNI
Plk1 PBD FP = blocks phosphopeptide binding to human Plk1 polo box domain. P53350. Plk1 PBD phosphopeptide binding, fluorescence polarization. inhibition, %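 (tested at about 20 µM)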. 97,000 compounds, 0.13% hits. AID 693; in the data active = inhibition above about 34%, passing the limit was not always enough
PTK2B oligo ant = Pyk2 (human) oligomerization antagonism; Q14289; Q293 cells, Pyk2 FERM NanoBiT luminescence; active compounds read low; z-score (the deposit names both 25 µM and 10 µM); 99,000 compounds, 0.83% hits; AID 1347419;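 active = Z-score of -3 or lower, scaled per plate to the spread of control and sample wells; inactive = z-score above -3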;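 also: negative z-score means lost luminescence so less FERM oligomerization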
PLK1 inh = inhibitors of human PLK1 kinase; 97,000 compounds, 0.53% hits; inhibition, % at 10 µM; recombinant PLK1 kinase, TR-FRET peptide phosphorylation; P53350;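 active = inhibition of 50% or more in the single-concentration screen; inactive = inhibition below 50%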;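 also: 0% = DMSO max control and 100% = H-89 dihydrochloride min control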
LYP inh 2 = inhibitors of human LYP (PTPN22) phosphatase. AID 640. recombinant LYP catalytic domain, DiFMUP fluorescence. inhibition, % at 2 µM. 96,000 compounds, 0.21% hits;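 active = inhibition at 2 µM at or above a set limit, the screen mean plus 3 SD, cut at about 24% in these data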;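 also: 0% = DMSO with enzyme and 100% = enzyme fully blocked by orthovanadate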
Starred values were filed as active, the others as inactive; nt = not tested or not shown.

SMILES | PTPN22 act | Plk1 PBD FP | PTK2B oligo ant | PLK1 inh | LYP inh 2
Cc1ccc(Nc2c([N+](=O)[O-])cc(C(=O)N3CC(=O)Nc4ccccc43)cc2[N+](=O)[O-])c(C)c1 | -3.8 | -16.9 | -3.37* | -4.1 | 6.1
COc1cc(N/C=C(\C(C)=O)c2ccccc2)cc(OC)c1 | -2.0 | -26.9 | -0.66 | -10.2 | 5.2
CCOc1ccc(S(=O)(=O)NCCC(=O)OC(C)C(=O)N2CCc3ccccc32)cc1 (stereo not given) | -4.6 | 9.1 | 1.16 | -1.0 | 2.4
N#Cc1nc(-c2ccc(OCc3ccc(Cl)cc3)cc2)oc1NCCCn1ccnc1 | -26.9 | 5.6 | -0.03 | -39.2 | 25.5*
Cc1ccc(NC(=O)COS(=O)c2ccc(C)cc2)cc1 (stereo not given) | 0.2 | -5.2 | 0.14 | -18.9 | -3.5
CC(=O)Nc1cccc(NC(=O)CSc2ncc(-c3ccc(Cl)cc3)n2Cc2ccco2)c1 | 0.7 | -13.9 | -3.72* | -3.1 | -1.7
CN(C)/C=C/C(=O)c1ccc(F)cc1 | -23.1 | -16.7 | -0.3 | -8.1 | 26.2*
O=C(COc1ccccc1)Nc1nnc(-c2ccccc2)o1 | 3.0 | -9.7 | nt | -6.9 | -7.0
Cc1cccc(OCc2nc(C#N)c(N3CC(C)CC(C)C3)o2)c1 (stereo not given) | nt | 8.9 | nt | 60.7* | nt
CC(Oc1ccc(Cl)cc1Cl)C(=O)Nc1ccc2oc(-c3ccncc3)nc2c1 (stereo not given) | -0.5 | 15.1 | -3.23* | -18.2 | -0.9
COc1ccc(C(=O)c2sc3nc(-c4ccccc4)ccc3c2N)cc1OC | -23.4 | -21.3 | 1.32 | -21.7 | 25.0*
CC(C)C(NC(=O)c1ccc2c(c1)OCO2)C(=O)N/N=C\c1ccco1 (stereo not given) | 1.8 | 17.2 | 0.48 | -10.2 | 2.4
COc1ccc(CS(=O)(=O)/C(Cl)=C(/Cl)C(=O)Nc2ccc(OC)nc2)cc1 | 5.5 | 4.4 | -1.32 | -3.6 | -6.1
Cc1ccc(-c2nn3c(C)nnc3s2)cc1NCc1c(F)cccc1Cl | -1.1 | -16.9 | -3.51* | -3.2 | -1.0
O=C1c2[nH]nc(-c3ccccc3O)c2C(c2ccccc2F)N1Cc1ccco1 (stereo not given) | -5.1 | -23.7 | -3.41* | -6.6 | 3.1
CCSc1nnc(NC(=O)CSc2ncccn2)s1 | 2.1 | 12.0 | 0.16 | -10.2 | 1.1
CN1CCN(S(=O)(=O)c2ccc(N(C)Cc3cccs3)nc2)CC1 | 9.2 | 7.3 | 0.2 | -14.5 | -12.5
Cc1ccc(C)c(OCC(=O)N/N=C/c2c(C)nn(-c3ccccc3)c2Cl)c1 | -29.0 | 6.5 | nt | -1.4 | 28.0*
Oc1cccc(-c2nc3c4c(ncn3n2)-c2ccccc2CC42CCCC2)c1 | -3.9 | 8.2 | -3.06* | 4.7 | 5.9
CCC(C)N1C(=O)/C(=C/c2c(NCCCOC(C)C)nc3c(C)cccn3c2=O)SC1=S (stereo not given) | -8.0 | -65.1 | -3.11* | -65.5 | 10.4
CCCCNS(=O)(=O)c1ccc2nc(SCC(=O)Nc3sccc3C#N)[nH]c2c1 | -1.9 | 21.3 | -3.72* | -7.0 | 0.6
Cc1ccc(C(=O)Nc2nc(C(C)(C)C)cs2)s1 | -5.3 | 14.7 | -1.94 | -6.5 | 6.4
CC(CN(C)Cc1ccccc1)OC(=O)C1COc2ccccc2O1 (stereo not given) | nt | -4.1 | nt | 61.9* | nt
CCN(CC)c1ccc(C2NCC(c3ccc([N+](=O)[O-])cc3)O2)cc1 (stereo not given) | 2.8 | -14.4 | -3.16* | -10.4 | -2.7
Cc1cc(C(C#N)c2ccccc2)n2ncnc2n1 (stereo not given) | 3.1 | -5.8 | -0.02 | 52.5* | -5.8
SMILES | PTPN22 act | Plk1 PBD FP | PTK2B oligo ant | PLK1 inh | LYP inh 2
COc1cccc(-n2c(SCC(=O)N3CCOCC3)nnc2-c2c[nH]c3ccccc23)c1 | nt | 7.3 | nt | 63.4* | nt
Cc1cccc(OCC(=O)Nc2ccc(N3CCN(C(=O)c4ccco4)CC3)cc2)c1 | -10.3 | -14.7 | 0.36 | -12.3 | 12.7
CCc1cccc(C)c1NC(=O)CN1C(=O)c2ccccc2S1(=O)=O | nt | -9.8 | nt | 69.0* | nt
COc1ccccc1-n1c(SCC(=O)NC2CCCCC2)nc2c(c1=O)SCC2 | -8.3 | 15.8 | nt | -10.6 | 7.5
Cc1csc(NC(=O)CSc2nnc3c4ccccc4nc(C(C)(C)C)n23)n1 | -3.3 | -2.4 | -2.3 | -7.1 | 7.8
Cc1nn(-c2ccccc2)c(C)c1C(=O)OCC(=O)N1c2ccccc2NC(=O)C1(C)C | -7.1 | -6.3 | -0.92 | -8.0 | 4.3
Cc1cc(N2CCC(C)CC2)nc2cccc(O)c12 | -8.9 | -2.5 | nt | 62.7* | 8.1
c1ccc(-n2cnc3cc(NCc4ccncc4)ccc32)cc1 | 2.5 | 13.0 | -3.38* | -11.2 | -1.3
COC(=O)C1=C(N)Oc2cc(C)n(Cc3ccccc3)c(=O)c2C1c1ccccc1 (stereo not given) | -9.3 | 16.5 | -3.05* | -4.0 | 8.3
CCn1nnc(-c2ccccc2NS(=O)(=O)c2ccc(S(=O)(=O)N(C)C3CCCCC3)cc2)n1 | 0.9 | -23.6 | -0.39 | -8.1 | 0.2
CC(=O)Nc1nc(SCCCc2ccccc2)n[nH]1 | -9.0 | -13.8 | -0.07 | -4.6 | 8.4
CN(C)c1ccc(C2N3CC4(C)CN2CC(C)(C3)C4O)cc1 (stereo not given) | nt | -19.4 | nt | 61.9* | nt
Cc1cc(O)c(-c2n[nH]c3c2C(c2cccc(O)c2)N(Cc2cccnc2)C3=O)cc1Cl (stereo not given) | 5.4 | -14.1 | -3.92* | -15.1 | -6.5
CCN(CC)S(=O)(=O)c1cccc(-c2nnc(SCC(=O)c3ccc(Cl)s3)n2C)c1 | -7.8 | 3.4 | -0.1 | -2.6 | 8.4
O=S(=O)(c1ccccc1)c1cnn(-c2ccccc2)c1-c1ccc(F)cc1 | -7.3 | 25.1 | -2.33 | -14.9 | 10.8
Cc1ccc(-c2csc(=S)n2CC(=O)OCC(=O)NCc2ccc(F)cc2)cc1 | -2.0 | 8.7 | nt | -15.8 | -0.5
Cc1ccccc1OCC(=O)N/N=C/c1cccn1C | -1.1 | -10.2 | -0.03 | -7.0 | 2.8
CC(=O)CSc1nc(N)c(C#N)c(-c2cccs2)c1C#N | -11.5 | -18.1 | -2.2 | -1.7 | 13.6
CCCC(=O)Nc1ccc2nc(SCC(=O)Nc3ccc(N4CCOCC4)c(Cl)c3)sc2c1 | 1.4 | -4.6 | -3.48* | -6.7 | 3.9
O=C1CN(C(=O)c2ccccc2F)c2ccccc2N1 | -1.5 | 11.0 | -0.59 | -7.2 | 2.8
Cc1ccc(S(=O)(=O)c2nc(Nc3nccs3)sc2Cl)cc1 | 1.2 | 0.5 | -3.15* | -9.0 | -1.6
Cc1n[nH]c(C)c1N=Nc1cc(Cl)ccc1Cl | -9.3 | 13.3 | -1.16 | 53.7* | 13.3
COc1cccc(C(=O)N(Cc2ccc3c(c2)OCO3)Cc2nc3ccccc3c(=O)[nH]2)c1 | 2.7 | 9.5 | -3.44* | -9.0 | -4.7
Cc1cc(C)cc(N(CC(=O)NCc2cccnc2)S(C)(=O)=O)c1 | 1.7 | -10.1 | -0.31 | -3.0 | -3.0
O=S(=O)(NC1CCCCC1)c1ccc(S(=O)(=O)N2CCN3CCCC3C2)cc1 (stereo not given) | 5.1 | -16.1 | 0.4 | -10.1 | -5.8
O=C(CCCCn1c(=O)[nH]c2ccccc2c1=O)N1CCN(c2cccc(C(F)(F)F)c2)CC1 | -3.7 | -11.3 | -1.63 | -12.2 | 4.8

Source: PubChem (several laboratories)
